These results are taken from the supplement of paper PMC10849652.

Of roughly 7,900 targets only a part is listed; those with a hit were picked by preference. About 0.6% of all pairs of compound and target were hits.

Sequence of UniProt O14526 (O14526 whole entry, looked up): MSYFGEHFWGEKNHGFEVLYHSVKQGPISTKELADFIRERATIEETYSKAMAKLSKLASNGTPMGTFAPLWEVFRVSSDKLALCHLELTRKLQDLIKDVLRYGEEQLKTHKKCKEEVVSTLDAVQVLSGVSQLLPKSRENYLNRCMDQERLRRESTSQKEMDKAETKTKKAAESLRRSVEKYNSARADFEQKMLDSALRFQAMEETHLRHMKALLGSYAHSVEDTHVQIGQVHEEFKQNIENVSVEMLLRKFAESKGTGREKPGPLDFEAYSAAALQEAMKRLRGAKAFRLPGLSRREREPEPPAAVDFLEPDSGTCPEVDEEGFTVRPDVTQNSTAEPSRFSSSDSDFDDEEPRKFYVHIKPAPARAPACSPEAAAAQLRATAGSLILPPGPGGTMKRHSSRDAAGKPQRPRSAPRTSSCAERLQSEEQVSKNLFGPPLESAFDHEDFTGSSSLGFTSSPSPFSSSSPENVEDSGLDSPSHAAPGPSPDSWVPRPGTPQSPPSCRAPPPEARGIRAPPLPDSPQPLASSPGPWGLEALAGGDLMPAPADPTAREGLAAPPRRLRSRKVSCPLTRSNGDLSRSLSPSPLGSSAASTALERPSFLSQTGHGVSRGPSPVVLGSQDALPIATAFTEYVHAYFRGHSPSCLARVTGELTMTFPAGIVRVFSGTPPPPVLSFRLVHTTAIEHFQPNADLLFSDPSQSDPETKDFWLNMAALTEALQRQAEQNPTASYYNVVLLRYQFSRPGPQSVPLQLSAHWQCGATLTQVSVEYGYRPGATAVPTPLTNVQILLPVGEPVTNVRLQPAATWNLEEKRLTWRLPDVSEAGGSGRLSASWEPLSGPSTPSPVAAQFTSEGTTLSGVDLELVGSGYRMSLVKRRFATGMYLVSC
Sequence of UniProt Q9Y324 (Q9Y324 whole entry, looked up): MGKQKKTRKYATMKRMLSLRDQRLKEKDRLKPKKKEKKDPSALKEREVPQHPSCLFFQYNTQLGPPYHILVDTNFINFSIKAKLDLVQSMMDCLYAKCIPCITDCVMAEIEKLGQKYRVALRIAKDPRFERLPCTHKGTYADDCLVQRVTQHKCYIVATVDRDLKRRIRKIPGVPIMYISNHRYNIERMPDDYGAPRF
Sequence of UniProt Q9NZC3 (Q9NZC3 whole entry, looked up): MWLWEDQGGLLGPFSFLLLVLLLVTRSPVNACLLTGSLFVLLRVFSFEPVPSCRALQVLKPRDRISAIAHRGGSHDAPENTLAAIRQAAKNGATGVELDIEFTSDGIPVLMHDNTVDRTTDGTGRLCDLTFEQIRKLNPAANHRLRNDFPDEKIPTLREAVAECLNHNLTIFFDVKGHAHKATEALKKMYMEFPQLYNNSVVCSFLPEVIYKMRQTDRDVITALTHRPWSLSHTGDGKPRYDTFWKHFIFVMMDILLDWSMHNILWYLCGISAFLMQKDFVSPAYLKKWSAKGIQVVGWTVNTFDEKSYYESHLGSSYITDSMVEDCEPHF
Sequence of UniProt O15117 (O15117 whole entry, looked up): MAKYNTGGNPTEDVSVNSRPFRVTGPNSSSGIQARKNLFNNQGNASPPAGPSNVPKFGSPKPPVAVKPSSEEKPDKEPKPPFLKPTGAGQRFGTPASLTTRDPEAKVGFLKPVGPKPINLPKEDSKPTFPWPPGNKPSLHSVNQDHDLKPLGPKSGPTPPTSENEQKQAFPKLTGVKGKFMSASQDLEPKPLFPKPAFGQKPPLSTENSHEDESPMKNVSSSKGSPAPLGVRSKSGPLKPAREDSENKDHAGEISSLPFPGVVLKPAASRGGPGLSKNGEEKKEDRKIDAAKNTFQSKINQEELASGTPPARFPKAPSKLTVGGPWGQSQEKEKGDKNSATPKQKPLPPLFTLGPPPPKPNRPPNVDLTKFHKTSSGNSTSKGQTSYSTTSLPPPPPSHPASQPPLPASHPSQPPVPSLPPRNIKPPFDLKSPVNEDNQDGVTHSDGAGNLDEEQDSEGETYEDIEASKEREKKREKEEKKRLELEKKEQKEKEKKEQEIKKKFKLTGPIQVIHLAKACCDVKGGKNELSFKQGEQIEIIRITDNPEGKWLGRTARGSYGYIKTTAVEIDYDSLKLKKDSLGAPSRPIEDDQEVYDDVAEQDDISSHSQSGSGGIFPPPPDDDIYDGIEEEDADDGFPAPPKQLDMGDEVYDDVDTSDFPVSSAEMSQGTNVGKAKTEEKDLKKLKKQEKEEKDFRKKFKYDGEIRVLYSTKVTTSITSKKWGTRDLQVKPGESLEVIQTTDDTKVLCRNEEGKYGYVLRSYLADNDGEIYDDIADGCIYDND
Sequence of UniProt Q9HCG7 (Q9HCG7 whole entry, looked up): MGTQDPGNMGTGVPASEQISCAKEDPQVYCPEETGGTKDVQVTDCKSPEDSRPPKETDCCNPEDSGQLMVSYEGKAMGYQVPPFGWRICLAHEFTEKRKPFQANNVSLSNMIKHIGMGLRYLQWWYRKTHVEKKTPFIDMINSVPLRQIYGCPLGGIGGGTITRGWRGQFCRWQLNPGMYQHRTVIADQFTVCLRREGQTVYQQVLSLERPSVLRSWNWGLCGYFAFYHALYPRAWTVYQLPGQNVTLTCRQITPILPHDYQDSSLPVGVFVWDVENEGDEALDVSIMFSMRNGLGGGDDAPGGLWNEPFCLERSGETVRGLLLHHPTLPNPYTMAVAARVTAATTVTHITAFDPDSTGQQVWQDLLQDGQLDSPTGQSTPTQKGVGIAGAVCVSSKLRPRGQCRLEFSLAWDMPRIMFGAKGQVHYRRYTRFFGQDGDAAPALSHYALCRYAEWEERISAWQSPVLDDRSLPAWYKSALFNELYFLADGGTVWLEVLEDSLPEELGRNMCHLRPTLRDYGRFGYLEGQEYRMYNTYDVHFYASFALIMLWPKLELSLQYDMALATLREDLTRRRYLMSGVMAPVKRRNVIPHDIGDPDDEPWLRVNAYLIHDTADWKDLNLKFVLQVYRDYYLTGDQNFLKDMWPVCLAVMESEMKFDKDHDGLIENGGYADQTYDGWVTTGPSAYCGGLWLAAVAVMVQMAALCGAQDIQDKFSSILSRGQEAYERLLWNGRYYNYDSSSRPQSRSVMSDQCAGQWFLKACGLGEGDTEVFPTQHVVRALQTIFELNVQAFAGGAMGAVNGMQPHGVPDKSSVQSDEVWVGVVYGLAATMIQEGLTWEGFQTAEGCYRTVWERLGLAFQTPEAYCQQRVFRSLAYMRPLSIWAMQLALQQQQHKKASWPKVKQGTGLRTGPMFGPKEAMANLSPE
Sequence of UniProt Q53T59 (Q53T59 whole entry, looked up): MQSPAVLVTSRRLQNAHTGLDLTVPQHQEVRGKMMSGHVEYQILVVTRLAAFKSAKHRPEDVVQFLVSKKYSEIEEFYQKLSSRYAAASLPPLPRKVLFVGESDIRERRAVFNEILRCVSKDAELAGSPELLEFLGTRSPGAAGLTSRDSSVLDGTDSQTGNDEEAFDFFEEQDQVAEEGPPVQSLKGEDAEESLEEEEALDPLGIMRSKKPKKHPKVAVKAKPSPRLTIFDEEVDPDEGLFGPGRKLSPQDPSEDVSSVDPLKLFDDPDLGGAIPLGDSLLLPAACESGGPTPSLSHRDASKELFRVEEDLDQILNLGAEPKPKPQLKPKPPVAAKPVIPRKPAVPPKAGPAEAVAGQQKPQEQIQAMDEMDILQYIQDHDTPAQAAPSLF
Sequence of UniProt A6NDN3 (A6NDN3 whole entry, looked up): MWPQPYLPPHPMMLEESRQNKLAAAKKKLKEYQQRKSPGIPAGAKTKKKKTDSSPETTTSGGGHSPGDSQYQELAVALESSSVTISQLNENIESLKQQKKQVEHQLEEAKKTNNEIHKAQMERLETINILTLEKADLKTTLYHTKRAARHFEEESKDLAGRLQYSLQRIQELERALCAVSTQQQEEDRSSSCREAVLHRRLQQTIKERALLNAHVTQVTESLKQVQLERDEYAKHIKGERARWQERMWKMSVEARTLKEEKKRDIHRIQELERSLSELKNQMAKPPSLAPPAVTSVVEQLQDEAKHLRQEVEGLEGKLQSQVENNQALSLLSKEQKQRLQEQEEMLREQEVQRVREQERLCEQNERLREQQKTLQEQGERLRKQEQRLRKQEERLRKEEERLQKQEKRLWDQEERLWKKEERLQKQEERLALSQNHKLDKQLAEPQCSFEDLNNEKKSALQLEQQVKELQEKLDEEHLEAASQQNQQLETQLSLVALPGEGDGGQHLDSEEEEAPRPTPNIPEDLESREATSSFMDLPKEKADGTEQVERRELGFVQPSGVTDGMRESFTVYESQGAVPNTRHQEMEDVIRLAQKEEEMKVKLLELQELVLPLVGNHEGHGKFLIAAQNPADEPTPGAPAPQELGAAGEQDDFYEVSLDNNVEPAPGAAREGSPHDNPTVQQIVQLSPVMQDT
Sequence of UniProt Q13227 (Q13227 whole entry, looked up): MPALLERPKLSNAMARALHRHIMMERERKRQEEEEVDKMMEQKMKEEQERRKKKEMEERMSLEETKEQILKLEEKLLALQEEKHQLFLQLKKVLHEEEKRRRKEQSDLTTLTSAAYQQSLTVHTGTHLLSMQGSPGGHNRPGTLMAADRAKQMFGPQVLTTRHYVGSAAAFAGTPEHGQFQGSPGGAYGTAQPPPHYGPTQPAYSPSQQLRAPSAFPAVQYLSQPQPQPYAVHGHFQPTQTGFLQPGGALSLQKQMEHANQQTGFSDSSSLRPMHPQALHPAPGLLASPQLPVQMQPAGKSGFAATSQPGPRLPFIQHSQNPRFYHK
Sequence of UniProt O60725 (O60725 whole entry, looked up): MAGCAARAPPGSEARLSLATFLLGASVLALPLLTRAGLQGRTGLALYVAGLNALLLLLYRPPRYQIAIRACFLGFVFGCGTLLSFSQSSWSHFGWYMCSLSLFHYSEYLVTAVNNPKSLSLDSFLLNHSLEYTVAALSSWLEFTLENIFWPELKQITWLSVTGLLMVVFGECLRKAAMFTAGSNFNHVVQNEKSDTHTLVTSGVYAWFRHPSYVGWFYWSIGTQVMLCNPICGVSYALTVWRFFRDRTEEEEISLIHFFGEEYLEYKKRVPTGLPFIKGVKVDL
Sequence of UniProt Q01628 (Q01628 whole entry, looked up): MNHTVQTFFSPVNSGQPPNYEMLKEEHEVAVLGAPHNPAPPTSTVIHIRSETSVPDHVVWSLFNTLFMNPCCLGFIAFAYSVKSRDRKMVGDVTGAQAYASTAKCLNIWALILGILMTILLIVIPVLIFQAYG

Compound in one test: CS(=O)(=O)c1ccc(-c2cnc(N)c(C(=O)Nc3ccccc3)n2)cc1
Put plainly: log2 fold change, soluble protein after heating vs DMSO (PISA); higher = thermal stabilisation; K562 cells, 10 uM, 30 min; active = over 0.2 and 3.5 SD of the protein, either way, in both replicates (recomputed). The method in brief:
(§1)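 Aliquots of K562 cells (2×10^6 cells/mL) treated with 10 μM compound for 30 min were heated for 3 min over 48°C-58°C. After pooling and extraction in PBS with 0.5% NP-40 at 4°C, soluble protein from a 21,000xg, 90 min spin was quantified by TMTpro 16plex LC-MS/MS with channel sums equalised. Thermal stability is expressed against control samples, from duplicates, as a log2 fold change.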
With HS1BP3 (UniProt Q53T59), the log2 fold change is 0.06 (inactive).

For the target ICMT (UniProt O60725), the log2 fold change is 0.099 (inactive).

On to HSPA8 (UniProt E9PN89), for which the log2 fold change is 0.12 (inactive).

Consider GREB1 (UniProt Q4ZG55), for which the log2 fold change is 0.121 (inactive).

IFITM3 (UniProt Q01628): the log2 fold change was -0.038 (inactive).

For FCHO1 (UniProt O14526), the log2 fold change is 0.033 (inactive).

On to H3-3A (UniProt P84243), for which the log2 fold change was 0.082 (inactive).

For the target GNL3 (UniProt Q9BVP2), the log2 fold change was 0.126 (inactive).

On to GBA2 (UniProt Q9HCG7), for which the log2 fold change was 0.091 (inactive).

Turning to FHOD1 (UniProt Q9Y613), the log2 fold change is 0.033 (inactive).

FMR1 (UniProt Q06787): the log2 fold change is -0.067 (inactive).

Consider HAUS4 (UniProt Q9H6D7), for which the log2 fold change is 0.068 (inactive).

With FCF1 (UniProt Q9Y324), the log2 fold change is 0.06 (inactive).

For GPD1 (UniProt P21695), the log2 fold change was -0.036 (inactive).

For GDE1 (UniProt Q9NZC3), the log2 fold change is 0.033 (inactive).

With GOLGA6B (UniProt A6NDN3), the log2 fold change was -0.003 (inactive).

With GID4 (UniProt Q8IVV7), the log2 fold change is 0 (inactive).

Take GPS2 (UniProt Q13227): the log2 fold change was -0.114 (inactive).

Take HNRNPK isoform 3 (UniProt P61978): the log2 fold change is -0.056 (inactive).

With HNRNPUL1 (UniProt M0R247), the log2 fold change is -0.057 (inactive).

With IFNGR1 (UniProt P15260), the log2 fold change is 0.135 (inactive).

As to GGA2 (UniProt Q9UJY4), the log2 fold change is 0.038 (inactive).

For the target HSPA2 (UniProt P54652), the log2 fold change was 0.011 (inactive).

With FYB1 isoform 3 (UniProt O15117), the log2 fold change was -0.025 (inactive).

Compound in the next test: C[C@@H](Oc1cc(-c2cnn(C3CCNCC3)c2)cnc1N)c1c(Cl)ccc(F)c1Cl [crizotinib]
The description is as above. The method in brief:
as §1
Take GBE1 (UniProt Q04446): the log2 fold change was -0.565 (active).

As to GOLGA8R (UniProt I6L899), the log2 fold change is -0.009 (inactive).

Consider HS1BP3 (UniProt Q53T59), for which the log2 fold change was -0.044 (inactive).

For the target ICMT (UniProt O60725), the log2 fold change is 0.074 (inactive).

HSPA8 (UniProt E9PN89): the log2 fold change was 0.063 (inactive).

On to GREB1 (UniProt Q4ZG55), for which the log2 fold change is 0.163 (inactive).

Consider IFITM3 (UniProt Q01628), for which the log2 fold change was -0.027 (inactive).

Regarding FCHO1 (UniProt O14526), the log2 fold change was -0.118 (inactive).

Regarding GBA2 (UniProt Q9HCG7), the log2 fold change is 0.094 (inactive).

FHOD1 (UniProt Q9Y613): the log2 fold change is -0.107 (inactive).

As to FBXO9 (UniProt Q9UK97), the log2 fold change is 0.028 (inactive).

On to FMR1 (UniProt Q06787), for which the log2 fold change is 0.151 (inactive).

Turning to IDH3A isoform 2 (UniProt P50213), the log2 fold change is -0.206 (inactive).

With FCF1 (UniProt Q9Y324), the log2 fold change was -0.054 (inactive).

As to GDE1 (UniProt Q9NZC3), the log2 fold change was 0.063 (inactive).

In the case of GSTT1 (UniProt P30711), the log2 fold change is 0.332 (active).

In the case of GOLGA6B (UniProt A6NDN3), the log2 fold change is 0.05 (inactive).

Take GPS2 (UniProt Q13227): the log2 fold change was 0.019 (inactive).

As to HNRNPK isoform 3 (UniProt P61978), the log2 fold change was -0.009 (inactive).

With HNRNPUL1 (UniProt M0R247), the log2 fold change was 0.151 (inactive).

As to IGF2 isoform 3 (UniProt P01344), the log2 fold change was -0.07 (inactive).

In the case of FAT2 (UniProt Q9NYQ8), the log2 fold change was -0.148 (inactive).

Take GGA2 (UniProt Q9UJY4): the log2 fold change was -0.089 (inactive).

With HSPA2 (UniProt P54652), the log2 fold change is 0.123 (inactive).

Take FYB1 isoform 3 (UniProt O15117): the log2 fold change was -0.11 (inactive).

Compound in the next test: C[C@@H]1COCCN1C2=NC(=NC(=C2)C3(CC3)S(=O)(=O)C)C4=C5C=CNC5=CC=C4
The test is described as above. The method in brief:
as §1
Consider GBE1 (UniProt Q04446), for which the log2 fold change was -0.054 (inactive).

As to HS1BP3 (UniProt Q53T59), the log2 fold change was 0.028 (inactive).

GPNMB (UniProt Q14956): the log2 fold change is -0.151 (inactive).

With ICMT (UniProt O60725), the log2 fold change was 0.331 (inactive).

Regarding HSPA8 (UniProt E9PN89), the log2 fold change is 0.024 (inactive).

Consider GREB1 (UniProt Q4ZG55), for which the log2 fold change was -0.046 (inactive).

Consider IFITM3 (UniProt Q01628), for which the log2 fold change is 0.069 (inactive).

For FCHO1 (UniProt O14526), the log2 fold change was 0.158 (inactive).

As to GNL3 (UniProt Q9BVP2), the log2 fold change is -0.009 (inactive).

With GBA2 (UniProt Q9HCG7), the log2 fold change is 0.051 (inactive).

For FHOD1 (UniProt Q9Y613), the log2 fold change is -0.174 (inactive).

HAUS4 (UniProt Q9H6D7): the log2 fold change is 0.024 (inactive).

On to FCF1 (UniProt Q9Y324), for which the log2 fold change was -0.225 (inactive).

As for GPD1 (UniProt P21695), the log2 fold change was 0.034 (inactive).

Consider GDE1 (UniProt Q9NZC3), for which the log2 fold change was 0.077 (inactive).

Take GSTT1 (UniProt P30711): the log2 fold change was 0.19 (inactive).

For GOLGA6B (UniProt A6NDN3), the log2 fold change is 0.036 (inactive).

On to GID4 (UniProt Q8IVV7), for which the log2 fold change is 0.054 (inactive).

As to GPS2 (UniProt Q13227), the log2 fold change is 0.208 (inactive).

HNRNPK isoform 3 (UniProt P61978): the log2 fold change was -0.237 (inactive).

For the target IFNGR1 (UniProt P15260), the log2 fold change is -0.1 (inactive).

Regarding FAT2 (UniProt Q9NYQ8), the log2 fold change was 0.131 (inactive).

In the case of GGA2 (UniProt Q9UJY4), the log2 fold change was 0.032 (inactive).

On to FYB1 isoform 3 (UniProt O15117), for which the log2 fold change was 0.046 (inactive).
